In PubChem BioAssay AID430 (Sanford-Burnham Center for Chemical Genomics, 2006):
Among all 63,000 compounds or so, about 1,100 (1.7%) were called active. The sample as a whole holds a higher share of actives than the screen did. Potency and affinity values are given separately. Unmarked numbers belong to inactive results. Cut-off read from the data, not from the text of the source: active = cytotoxicity above about 50%; inactive = the rest.

experiment: cytotoxicity in HPDE-C7 cells, cell-based, fluorescence, HTS (AID 430); settings: HPDE-C7 pancreatic duct cells viability, at 10 µM, active compounds read high;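 note: cells exposed to compound for 48 hours before viability readout; 0% = vehicle and 100% = reference cytotoxic drug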

| SMILES | cytotoxicity |
| --- | --- |
| CCn1c(CN2CCCCCC2=O)nnc1SCc1cnc(-c2ccccc2)s1 | 4.1% |
| COc1ccc(CCNC(=O)C2CCCN(C(=O)N(C)C)C2)c(OC)c1 (centres undefined) | -5.4% |
| CCc1nnc(NC(=O)CCN2C(=O)c3ccccc3S2(=O)=O)s1 | -4.2% |
| Cc1ccccc1OCc1nc(-c2ccccc2)no1 | -12.2% |
| CC(=O)c1sc(NC(=O)C=C(C)C)nc1C | 1.3% |
| COC(=O)c1c(-c2ccc(F)cc2)noc1N | -23.1% |
| CC(=O)OC[C@H]1O[C@@H](n2ncc(=O)[nH]c2=O)[C@H](OC(C)=O)[C@@H]1OC(C)=O | 56.2% (active) |
| CCn1c(SCC#N)nc2c(c1=O)C1(CCCC1)Cc1ccccc1-2 | 41.8% |
| CCCOc1ccccc1C1CC(=O)Nc2cc3c(cc21)OCO3 (centres undefined) | 54.1% (active) |
| COc1ccc(-c2nnc(SCC(=O)Nc3cc(C)on3)n2C)cc1OC | -16.6% |
| CCOC(=O)C1C2C=CC3(CN(c4cccc(Cl)c4)C(=O)C13)O2 (centres undefined) | -0.8% |
| COc1ccccc1C(=O)OCC(=O)Nc1ccc(OC(F)F)cc1 | 5.1% |
| Cn1nnnc1SCC(=O)NCCc1ccc(Cl)cc1 | -8.2% |
| O=C(c1cccc2ccccc12)N1CCN(CC2CC=CCC2)CC1 (centres undefined) | -22% |
| Oc1ccc(-c2[nH]ncc2-c2ccc(Cl)cc2)c(O)c1 | 33.3% |
| CN(C)C(=O)N1CCC(C(=O)NCc2ccccc2)CC1 | -9.6% |
| CCN(c1ccccc1)S(=O)(=O)c1ccc(C(=O)Nc2nnc(COC)o2)cc1 | 60.9% (active) |
| CCc1nnc(NC(=O)CSc2nnc(-c3ccccc3O)n2-c2ccc(C)cc2C)s1 | 73.5% (active) |
| Cc1cc2nc(-c3ccc(SCC(=O)N4CCOCC4)nc3)[nH]c2cc1C | -15.5% |
| CCOC(=O)CN(C(=O)CSc1nnc(-c2ccncc2)n1CCCN(C)C)c1ccccc1 | -4.8% |
| CCN(CC)S(=O)(=O)c1ccc2[nH]cc(C(=O)NCCN3CCCCC3C)c(=O)c2c1 (centres undefined) | 0% |
| Cc1cc(C)nc(SCC(=O)c2ccc(O)cc2O)n1 | -21% |

| SMILES | cytotoxicity |
| --- | --- |
| CCCCCn1c(SCCN2CCOCC2)nc2c1c(=O)[nH]c(=O)n2C | 5.5% |
| Cn1c(NCC(O)c2ccccc2)nc2c1c(=O)n(Cc1ccc(Cl)cc1)c(=O)n2C (centres undefined) | 53.2% (active) |
| O=C(Nc1ccc2oc(-c3ccccc3)nc2c1)c1ccc2c(c1)OCCO2 | 13.4% |
| COc1cc(C(=O)N2CCN(c3ccc(C)cc3C)CC2)cc(OC)c1OC | 53.4% (active) |
| COc1ccccc1NC(=O)C1=C(C)Nc2ncnn2C1c1cccs1 (centres undefined) | 3.3% |
| C=C(C)CSc1nc2nc(C)cc(C)n2n1 | 9.4% |
| Cc1ccccc1OCC(=O)Nc1ccc(N2CCN(S(C)(=O)=O)CC2)cc1 | -2% |
| CC(C)Cn1c(N)c(C(=O)NCc2cccs2)c2nc3ccccc3nc21 | 63.9% (active) |
| Cc1ccc(NC(=O)CSc2nnc(Cn3c(=O)sc4ccccc43)n2C)cc1Cl | -0.9% |
| O=C(Nc1nc(-c2cccs2)c(-c2ccccc2)s1)c1ccco1 | 53.7% (active) |
| O=C1c2ccccc2C(=O)N1CCSc1nnc(-c2ccco2)n1Cc1ccccc1 | 4.3% |
| Cc1ccc(Cn2c(=O)c3ccccc3n3c(CCC(=O)O)nnc23)cc1 | 23% |
| CCSc1nc2c(c(=O)[nH]1)C(c1cccnc1)C(C(=O)OC)=C(C)N2 (centres undefined) | -19% |
| CC(C)C(=O)NC(c1ccco1)c1ccc2cccnc2c1O (centres undefined) | -17.7% |
| O=c1nc2n(c3ccccc13)Cc1ccccc1-2 | -1.4% |
| Cn1cc(C(=O)N2CCN(C(=O)c3ccco3)CC2)c2c3ccccc3n(C)c2c1=O | -1.4% |
| Clc1ccc(OCCn2ccnc2)c(Cl)c1 | -13.9% |
| Cc1nc(Sc2nnnn2-c2ccccc2)c(C#N)c(C)c1C | -11.7% |
| CCOC(=O)c1sc(NC(=O)CCSC)nc1C | 26.2% |
| CCOC(=O)Oc1ccc2oc(=O)cc(C)c2c1 | 4.4% |
| Cc1ccc(-c2nnc3n2N=C(c2ccccc2)CS3)cc1 | -4.2% |
| CC(C)(C)C1CCc2nc(NC(=O)Cc3cn4ccsc4n3)sc2C1 (centres undefined) | 57.3% (active) |

| SMILES | cytotoxicity |
| --- | --- |
| O=C(Nc1cc(C(F)(F)F)ccc1N1CCOCC1)c1c(F)c(F)c(F)c(F)c1F | 51% (active) |
| c1ccc2c(Cn3ccnc3)c[nH]c2c1 | -14% |
| COc1ccccc1NC(=O)N(Cc1ccco1)Cc1cc2cccc(C)c2[nH]c1=O | 0.1% |
| N#Cc1cn(CC(=O)O)c2ccccc12 | -15.5% |
| CN1CCN(CC#CC2(O)CCCCC2)CC1 | -31.9% |
| CCOC(=O)c1ccc(NC(=O)N2CCc3ccccc32)cc1 | 5.4% |
| COc1ccccc1Oc1cc(C#N)c(C#N)cc1-n1nnc2ccccc21 | -8.8% |
| CCCc1nc(NC2CCCCC2)c(C#N)c2c1COC(C)(C)C2 | -4.4% |
| O=C(c1ccc(COc2ccc(Cl)cc2)o1)N1CCN(Cc2ccc3c(c2)OCO3)CC1 | 69.1% (active) |
| Cc1cc(O)c(-c2cc(C(=O)Nc3ccc(S(=O)(=O)N4CCOCC4)cc3)[nH]n2)cc1C | 1% |
| NC1=NC(c2ccccc2Cl)n2c(nc3ccccc32)N1 (centres undefined) | 7% |
| c1ccc(CN2CCN(c3ncccn3)CC2)nc1 | 6% |
| COc1ccc(Cl)cc1S(=O)(=O)n1nnc2ccccc21 | 3.1% |
| COc1ccc(OC)c(C2C(C#N)=C(N)Oc3cc(N)ccc32)c1 (centres undefined) | -0.7% |
| O=C(c1ccccc1)c1ccc(OCC(O)CN2CCOCC2)cc1 (centres undefined) | 6.6% |
| CN(Cc1nnc(SCC(=O)NCCc2ccccc2)n1C)S(=O)(=O)c1ccccc1 | -11.2% |
| CCCC(c1nnnn1C(C)(C)CC)N(Cc1ccco1)Cc1cc2ccc(OC)cc2[nH]c1=O (centres undefined) | 72.9% (active) |
| CCCN1CN(Cc2ccco2)c2nc3ccccc3n2C1 | -15.1% |
| Cc1ccc(S(=O)(=O)Cn2nnnc2C(C(C)C)N2CCN(Cc3ccco3)CC2)cc1 (centres undefined) | -0.6% |
| CC(C)c1nc(SCc2c(F)cccc2Cl)c2c(=O)n(C)c(=O)n(C)c2n1 | 77.1% (active) |
